Conditions in all cases: mRNA level, 48 h; actives raise or lower the signal
Read-out in one assay: CYP2C9 (gene 1559)
The assay can be described thus: LTEA_HepaRG_CYP2C9: Life Technologies and Expression Analysis (LTEA) Assay for CYP2C9 using HepaRG (AID 2283484). In short, it runs like this: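 Eight-point concentration-response (highest 100 uM, half-log dilutions) in HepaRG cells for 48 h; CYP2C9 expression by qRT-PCR normalized to ACTB, GAPDH, POLR2A. Bidirectional fit, DMSO baseline.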

Read-out in the next assay: CYP2E1 (gene 1571)
The assay can be described thus: LTEA_HepaRG_CYP2E1: Life Technologies and Expression Analysis (LTEA) Assay for CYP2E1 using HepaRG (AID 2283485). In short, it runs like this:
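Assay uses 48 h exposure of HepaRG hepatic cells, eight concentrations to 100 uM. Expression of CYP2E1 is quantified by TaqMan qRT-PCR with ACTB, GAPDH and POLR2A normalization; curves fitted in both directions relative to vehicle.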

Read-out in a further assay: CYP4A11 (gene 1579)
The assay can be described thus: LTEA_HepaRG_CYP4A11: Life Technologies and Expression Analysis (LTEA) Assay for CYP4A11 using HepaRG (AID 2283486). In short, it runs like this:
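CYP4A11 transcript levels were quantified by TaqMan qRT-PCR after HepaRG human liver cells were treated for 48 hours with test chemicals (top 100 uM, half-log dilutions, 0.5% DMSO). Gain or loss of signal was fitted relative to DMSO.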

Read-out in assay [1]: Cytochrome P450 3A4 (Homo sapiens) (UniProt P08684)
The assay can be described thus: LTEA_HepaRG_CYP3A4: Life Technologies and Expression Analysis (LTEA) Assay for CYP3A4 using HepaRG (AID 2283487). In short, it runs like this: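 CYP3A4 transcript measured by TaqMan qRT-PCR and normalized to three housekeeping genes after 48 h chemical exposure of human HepaRG cells. Top concentration 100 uM, half-log steps, 0.5% DMSO vehicle; gain or loss fitted against DMSO baseline.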

Read-out in assay [2]: DNA damage-inducible transcript 3 (DDIT3), DDIT3 (gene 1649)
The assay can be described thus: LTEA_HepaRG_DDIT3: Life Technologies and Expression Analysis (LTEA) Assay for DNA damage-inducible transcript 3 (DDIT3) using HepaRG (AID 2283488). In short, it runs like this:
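Eight-point concentration-response (100 uM highest, half-log dilutions) in HepaRG, 48 h, duplicate wells. Endpoint: qRT-PCR mRNA, normalized (ACTB, GAPDH, POLR2A), bidirectional fitting with DMSO as baseline.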

Read-out in assay [3]: Pro-epidermal growth factor (Homo sapiens) (UniProt P01133)
The assay can be described thus: LTEA_HepaRG_EGF: Life Technologies and Expression Analysis (LTEA) Assay for Epidermal growth factor (EGF) using HepaRG (AID 2283489). In short, it runs like this:
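qRT-PCR readout of EGF transcript after 48 h chemical exposure of HepaRG cells; eight concentrations from 100 uM down in half-log steps, duplicate wells, 0.5% DMSO vehicle. Bidirectional curve fitting against DMSO baseline.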

Read-out in assay [4]: Early growth response protein 1 (EGR1) transcription factor, EGR1 (gene 1958)
The assay can be described thus: LTEA_HepaRG_EGR1: Life Technologies and Expression Analysis (LTEA) Assay for Early growth response protein 1 (EGR1) transcription factor using HepaRG (AID 2283490). In short, it runs like this:
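EGR1 expression change in human HepaRG after 48 h chemical exposure, assessed by housekeeping-normalized qRT-PCR; concentration-response up to 100 uM, fitted in both directions against DMSO controls.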

Read-out in assay [5]: Ezrin (EZR), EZR (gene 7430)
The assay can be described thus: LTEA_HepaRG_EZR: Life Technologies and Expression Analysis (LTEA) Assay for Ezrin (EZR) using HepaRG (AID 2283491). In short, it runs like this: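 HepaRG, 48 h chemical exposure, 8-pt half-log series from 100 uM, 0.5% DMSO vehicle, duplicates. Read-out: EZR mRNA by TaqMan qRT-PCR (Fluidigm array), housekeeping-normalized; bidirectional curve fit vs DMSO baseline.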

Read-out in assay [6]: Cytochrome P450 3A7 (Homo sapiens) (UniProt P24462)
The assay can be described thus: LTEA_HepaRG_CYP3A7: Life Technologies and Expression Analysis (LTEA) Assay for CYP3A7 using HepaRG (AID 2283492). In short, it runs like this: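 CYP3A7 transcript levels were read by TaqMan qRT-PCR on Fluidigm arrays after 48 h chemical exposure of human HepaRG cells, with housekeeping-gene normalisation. Eight half-log concentrations up to 100 uM in 0.5% DMSO were tested in duplicate.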

Read-out in a further assay: CYP3A5 (gene 1577)
The assay can be described thus: LTEA_HepaRG_CYP3A5: Life Technologies and Expression Analysis (LTEA) Assay for CYP3A5 using HepaRG (AID 2283493). In short, it runs like this:
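Readout was CYP3A5 mRNA by qRT-PCR. HepaRG cultures were exposed for 48 h in serum-free induction medium to chemicals at up to 100 uM, and responses were fitted in both directions relative to DMSO vehicle.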

Read-out in assay [7]: Fatty Acid-Binding Protein 1 (FABP1), FABP1 (gene 2168)
The assay can be described thus: LTEA_HepaRG_FABP1: Life Technologies and Expression Analysis (LTEA) Assay for Fatty Acid-Binding Protein 1 (FABP1) using HepaRG (AID 2283494). In short, it runs like this: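 Values reflect bidirectional concentration-response fitting of FABP1 mRNA change against 0.5% DMSO controls. Human HepaRG cultures received eight half-log doses (top 100 uM) for 48 h; expression quantified by TaqMan qRT-PCR with housekeeping-gene normalization.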

Read-out in assay [8]: Cytochrome P450 4A22 (Homo sapiens) (UniProt Q5TCH4)
The assay can be described thus: LTEA_HepaRG_CYP4A22: Life Technologies and Expression Analysis (LTEA) Assay for Cytochrome P450 4A22 (CYP4A22) using HepaRG (AID 2283495). In short, it runs like this:
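HepaRG, 48 h post-plating -> serum-free induction medium; dosed 48 h, duplicate, 8 conc. (100 uM top, half-log), 0.5% DMSO. Readout: CYP4A22 mRNA by qRT-PCR, ACTB/GAPDH/POLR2A normalization; gain/loss fit relative to DMSO.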

Read-out in assay [9]: Cytochrome P450 7A1 (Homo sapiens) (UniProt P22680)
The assay can be described thus: LTEA_HepaRG_CYP7A1: Life Technologies and Expression Analysis (LTEA) Assay for Cytochrome P450 7A1 (CYP7A1) using HepaRG (AID 2283496). In short, it runs like this:
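Using 0.5% DMSO as vehicle and baseline, chemicals were tested in duplicate over an 8-point range from 100 uM on HepaRG cells for 48 h; qRT-PCR signals were normalised to ACTB, GAPDH and POLR2A.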

Read-out in assay [10]: Glutathione S-Transferase (GSTA2), GSTA2 (gene 2939)
The assay can be described thus: LTEA_HepaRG_GSTA2: Life Technologies and Expression Analysis (LTEA) Assay for Glutathione S-Transferase (GSTA2) using HepaRG (AID 2283497). In short, it runs like this:
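Oxidative-stress marker GSTA2 is quantified by TaqMan qRT-PCR in HepaRG cultures treated 48 h across an eight-point range to 100 uM. Expression is normalized to endogenous controls and compared with 0.5% DMSO vehicle.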

Read-out in assay [11]: Glutamate-cysteine ligase catalytic (GCLC), GCLC (gene 2729)
The assay can be described thus: LTEA_HepaRG_GCLC: Life Technologies and Expression Analysis (LTEA) Assay for Glutamate-cysteine ligase catalytic (GCLC) using HepaRG (AID 2283498). In short, it runs like this:
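Oxidative-stress marker GCLC is measured as mRNA change in human HepaRG liver cells after 48 h chemical treatment in 0.5% DMSO, eight concentrations from 100 uM. Activity is fitted bidirectionally against vehicle.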

Read-out in assay [12]: growth arrest and DNA damage 45 (GADD45G), GADD45G (gene 10912)
The assay can be described thus: LTEA_HepaRG_GADD45G: Life Technologies and Expression Analysis (LTEA) Assay for growth arrest and DNA damage 45 (GADD45G) using HepaRG (AID 2283499). In short, it runs like this: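 HepaRG, 48 h exposure, top 100 uM, half-log 8-point series, 0.5% DMSO vehicle, duplicates. Readout: GADD45G transcript by qRT-PCR (Fluidigm array), housekeeping-normalised (ACTB/GAPDH/POLR2A). Bidirectional curve fit vs DMSO baseline.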

Read-out in assay [13]: Glutamate-cysteine ligase regulatory (GCLM), GCLM (gene 2730)
The assay can be described thus: LTEA_HepaRG_GCLM: Life Technologies and Expression Analysis (LTEA) Assay for Glutamate-cysteine ligase regulatory (GCLM) using HepaRG (AID 2283500). In short, it runs like this:
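In this multiplexed HepaRG gene-expression assay, GCLM mRNA change after 48 h treatment (8 concentrations, max 100 uM) was scored against DMSO by bidirectional curve fitting.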

Read-out in assay [14]: Heat shock 70 kDa protein 1 (HSPA1A), gene 3303
The assay can be described thus: LTEA_HepaRG_HSPA1A: Life Technologies and Expression Analysis (LTEA) Assay for Heat shock 70 kDa protein 1 (HSPA1A) using HepaRG (AID 2283502). In short, it runs like this: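 An oxidative-stress marker readout: HepaRG cells treated 48 h in duplicate with an eight-point series (highest 100 uM) had HSPA1A mRNA quantified by TaqMan qRT-PCR. Activity was fitted in both directions using 0.5% DMSO as baseline.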

Read-out in assay [15]: Glutathione S-transferase M3 (GSTM3), GSTM3 (gene 2947)
The assay can be described thus: LTEA_HepaRG_GSTM3: Life Technologies and Expression Analysis (LTEA) Assay for Glutathione S-transferase M3 (GSTM3) using HepaRG (AID 2283501). In short, it runs like this:
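qRT-PCR read-out of GSTM3 transcript, normalized to three housekeeping genes, from human HepaRG cells after 48 h chemical exposure. Eight-point half-log series, top 100 uM, 0.5% DMSO vehicle; gain or loss fitted relative to DMSO baseline.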

Read-out in assay [16]: Hypoxia-inducible factor 1-alpha (Homo sapiens) (UniProt Q16665)
The assay can be described thus: LTEA_HepaRG_HIF1A: Life Technologies and Expression Analysis (LTEA) Assay for Hypoxia-inducible factor 1 (HIF1A) Trancription factor using HepaRG (AID 2283503).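 Note: HIF1A transcript by TaqMan qRT-PCR normalized to ACTB GAPDH and POLR2A.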 In short, it runs like this: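 Gain- or loss-of-signal HIF1A mRNA changes are fitted against a DMSO baseline. HepaRG cultures receive eight concentrations, highest 100 uM, for 48 h in serum-free induction medium with 0.5% DMSO.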

Active and inactive are the calls of the source. Rule for the calls: active = hit-call score of the fitted dose curve at least 0.9, where 1 is the maximum; inactive = score below 0.9.

Chain of Cytochrome P450 3A4 (Homo sapiens) (P08684 whole entry, looked up): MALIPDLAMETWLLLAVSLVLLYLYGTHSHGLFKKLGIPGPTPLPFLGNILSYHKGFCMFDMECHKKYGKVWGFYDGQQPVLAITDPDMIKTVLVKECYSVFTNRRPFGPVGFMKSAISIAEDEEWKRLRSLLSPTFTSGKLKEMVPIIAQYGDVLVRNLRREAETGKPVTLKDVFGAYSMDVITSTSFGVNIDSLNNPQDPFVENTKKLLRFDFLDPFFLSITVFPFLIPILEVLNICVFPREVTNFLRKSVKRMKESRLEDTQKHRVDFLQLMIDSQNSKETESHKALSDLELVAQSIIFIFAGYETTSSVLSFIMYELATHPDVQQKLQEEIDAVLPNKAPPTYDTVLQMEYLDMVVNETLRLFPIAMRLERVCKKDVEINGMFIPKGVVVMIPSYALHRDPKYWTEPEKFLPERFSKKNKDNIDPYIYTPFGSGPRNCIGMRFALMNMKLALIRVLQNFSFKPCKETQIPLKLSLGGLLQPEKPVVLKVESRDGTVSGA
Chain of Cytochrome P450 3A7 (Homo sapiens) (P24462 whole entry, looked up): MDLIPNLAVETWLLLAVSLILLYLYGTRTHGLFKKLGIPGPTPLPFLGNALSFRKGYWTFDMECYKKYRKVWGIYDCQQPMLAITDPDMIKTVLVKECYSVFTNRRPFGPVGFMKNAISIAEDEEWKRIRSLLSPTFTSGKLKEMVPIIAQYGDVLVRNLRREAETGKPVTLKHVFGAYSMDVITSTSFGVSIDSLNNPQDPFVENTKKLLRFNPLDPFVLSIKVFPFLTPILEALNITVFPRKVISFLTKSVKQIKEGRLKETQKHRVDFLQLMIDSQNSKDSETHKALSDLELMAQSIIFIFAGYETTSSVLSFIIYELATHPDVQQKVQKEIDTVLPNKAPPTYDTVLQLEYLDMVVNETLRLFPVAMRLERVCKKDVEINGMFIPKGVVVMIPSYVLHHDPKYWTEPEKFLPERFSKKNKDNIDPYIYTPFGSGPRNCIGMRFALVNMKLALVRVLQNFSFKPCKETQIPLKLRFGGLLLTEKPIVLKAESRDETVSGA
Chain of Hypoxia-inducible factor 1-alpha (Homo sapiens) (Q16665 whole entry, looked up): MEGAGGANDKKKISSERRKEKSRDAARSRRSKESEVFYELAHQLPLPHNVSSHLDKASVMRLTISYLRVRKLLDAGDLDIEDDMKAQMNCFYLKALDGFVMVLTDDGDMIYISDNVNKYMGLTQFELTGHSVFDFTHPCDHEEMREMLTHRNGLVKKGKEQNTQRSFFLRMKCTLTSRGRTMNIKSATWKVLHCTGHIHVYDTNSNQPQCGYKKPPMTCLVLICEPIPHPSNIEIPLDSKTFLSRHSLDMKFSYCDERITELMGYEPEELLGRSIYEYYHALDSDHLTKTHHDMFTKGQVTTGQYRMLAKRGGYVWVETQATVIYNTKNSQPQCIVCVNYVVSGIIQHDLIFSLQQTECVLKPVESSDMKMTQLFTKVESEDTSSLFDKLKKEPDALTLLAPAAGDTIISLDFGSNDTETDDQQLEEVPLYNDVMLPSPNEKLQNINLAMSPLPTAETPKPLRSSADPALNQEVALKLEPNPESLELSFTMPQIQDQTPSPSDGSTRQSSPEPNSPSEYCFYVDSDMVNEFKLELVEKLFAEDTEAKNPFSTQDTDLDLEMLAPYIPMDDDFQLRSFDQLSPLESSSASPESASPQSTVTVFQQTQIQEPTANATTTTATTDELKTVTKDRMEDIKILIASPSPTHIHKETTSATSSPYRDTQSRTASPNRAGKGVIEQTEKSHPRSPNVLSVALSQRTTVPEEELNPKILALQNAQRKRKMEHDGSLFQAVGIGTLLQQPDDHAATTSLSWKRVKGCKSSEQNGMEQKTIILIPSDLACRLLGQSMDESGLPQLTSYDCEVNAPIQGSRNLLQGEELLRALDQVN

Consider `N#CC(Br)Br`, for which the call (with CYP2C9 (gene 1559); with CYP2E1 (gene 1571); with CYP4A11 (gene 1579); in assay [1]; in assay [2]; in assay [3]) was inactive. The compound was classed as inactive (in assay [4]; in assay [5]; in [6]; in the assay with CYP3A5 (gene 1577); in assay [7]; in assay [8]). Further, the outcome in assay [9], in [10], in assay [11], in assay [12], in assay [13] and in assay [14] was inactive.
In the case of `Nc1ccc(Cc2ccc(N)cc2)cc1`, the AC50 – broadly, the midpoint of the concentration-response curve, whichever way the signal moves – was 20 µM (active) with CYP2C9 (gene 1559) and 21.4 µM (active) in [6]. For the same compound, the compound was classed as inactive (with CYP2E1 (gene 1571); with CYP4A11 (gene 1579); in [1]; in assay [2]; in assay [3]; in assay [4]). Moreover, the outcome (in [5]; in the assay with CYP3A5 (gene 1577); in [7]; in assay [8]; in [9]; in assay [10]) was inactive. Besides, the call in [11], in [12], in assay [13], in assay [15] and in [14] was inactive.
Take `CCOc1cccc(C2(N3CCN(c4ccccc4)CC3)CCC(C)CC2)c1` (configuration not stated): the outcome (with CYP2C9 (gene 1559); in the assay with CYP2E1 (gene 1571); with CYP4A11 (gene 1579); in [1]; in assay [2]; in [3]) was inactive. The outcome (in [4]; in assay [5]; in assay [6]; in the assay with CYP3A5 (gene 1577); in [7]; in assay [8]) was inactive. In addition, the outcome in assay [9], in [10], in assay [11], in assay [12], in assay [13] and in assay [15] was inactive. Also, the call in assay [14] and in assay [16] was inactive.

For the origin of these results see PubChem BioAssay (EPA / NIEHS).
